{"source": "the supplement of paper PMC10720658", "note": "± gives the standard deviation of the averaged measurements."}
{"test_system": "AEK1 (Tb927.3.2440)", "assay": "percent reduction in TR-FRET probe signal relative to DMSO control; higher = stronger displacement of ATP-site probe (binding)", "details": "1 µM; incubation time 1 h", "units": {"percent reduction in TR-FRET probe signal": "%"}}
{"compound": "O=c1ncn2nc(Sc3ccc(F)cc3F)ccc2c1-c1c(Cl)cccc1Cl", "percent reduction in TR-FRET probe signal": "9.39 ± 14"}
{"compound": "O=C(O)c1ccc(-c2c[nH]c3ncc(-c4ccccc4)cc23)cc1C1CCCC1", "percent reduction in TR-FRET probe signal": "-2.47 ± 9.6"}
{"compound": "CN1CCN(c2nc(C3=C(c4c[nH]c5ccccc45)C(=O)NC3=O)c3ccccc3n2)CC1", "note": "[Sotrastaurin]", "percent reduction in TR-FRET probe signal": "-7.1 ± 1.4"}
{"compound": "CCc1nc(-c2cccc(C)c2)c(-c2ccnc(NC(=O)c3ccccc3)c2)s1", "percent reduction in TR-FRET probe signal": "-2.96 ± 11"}
{"compound": "CC(C)n1nc(-c2ccc3oc(N)nc3c2)c2c(N)ncnc21", "percent reduction in TR-FRET probe signal": "-2.53 ± 6.7"}
{"compound": "Cc1ccc(C(=O)Nc2ccc(CN3CCN(C)CC3)c(C(F)(F)F)c2)cc1C#Cc1cnc2cccnn12", "percent reduction in TR-FRET probe signal": "0.933 ± 14"}
{"compound": "Cc1c(F)cc(C(=O)NC2CC2)cc1-c1ccc(C(=O)NCC(C)(C)C)cn1", "percent reduction in TR-FRET probe signal": "-10 ± 9.6"}
{"compound": "CN(C)Cc1cccc(N/C(=C2\\C(=O)Nc3cc(C(=O)N(C)C)ccc32)c2ccccc2)c1", "percent reduction in TR-FRET probe signal": "-0.927 ± 9.6"}
{"compound": "Cc1cc(CS(=O)(=O)c2ccccc2)cc(OCc2ccc(CN3CCC[C@@H]3CO)cc2)c1", "percent reduction in TR-FRET probe signal": "-6.92 ± 5.9"}
{"compound": "COCC(=O)NC/C=C/c1ccc2ncnc(Nc3ccc(Oc4ccc(C)nc4)c(C)c3)c2c1", "percent reduction in TR-FRET probe signal": "3.65 ± 5.5"}
{"compound": "CCn1c(=O)c(-c2ccc(-c3cncs3)cc2Cl)cc2cnc(Nc3ccc(N4CCN(C)CC4)cc3)nc21", "percent reduction in TR-FRET probe signal": "43.6 ± 6.3"}
{"compound": "O=[N+]([O-])c1cnc(Sc2nnc(O)n2-c2ccc3c(c2)OCCO3)s1", "percent reduction in TR-FRET probe signal": "0.0867 ± 3.4"}
{"compound": "O=c1cc(N2CCOCC2)oc2c(-c3ccccc3)cccc12", "percent reduction in TR-FRET probe signal": "-4.66 ± 9.2"}
{"compound": "CNC(=O)c1nn(C)c2c1C(C)(C)Cc1cnc(Nc3ccc(N4CCN(C)CC4)cc3)nc1-2", "percent reduction in TR-FRET probe signal": "-3.55 ± 7.5"}
{"compound": "Cc1cc([C@@H](C)Nc2ccccc2C(=O)O)c2nc(N3CCOCC3)cc(=O)n2c1", "percent reduction in TR-FRET probe signal": "-5.32 ± 14"}
{"compound": "Cc1[nH]c2ccccc2c1C1=C(NCCc2ccc(F)cc2)C(=O)N(C)C1=O", "percent reduction in TR-FRET probe signal": "8.32 ± 10"}
{"compound": "O=C1N=C(NCc2cccs2)S/C1=C\\c1ccc2ncccc2c1", "percent reduction in TR-FRET probe signal": "8.12 ± 4.7"}
{"compound": "O=C1NC(=O)/C(=C/c2ccc3c(c2)OC(F)(F)O3)S1", "percent reduction in TR-FRET probe signal": "-3.7 ± 5.9"}
{"compound": "CCCCCCCCc1ccc(CCC(N)(CO)CO)cc1.Cl", "note": "[Fingolimod (FTY720) HCl]", "percent reduction in TR-FRET probe signal": "-8.59 ± 6.3"}
{"compound": "C=CC(=O)N1CCCC(n2nc(-c3ccc(Oc4ccccc4)cc3)c3c(N)ncnc32)C1", "note": "(stereo not drawn)", "percent reduction in TR-FRET probe signal": "4.46 ± 4.9"}
{"compound": "Oc1cc(O)cc(/C=C/c2ccc(O)c(O)c2)c1", "note": "[Piceatannol]", "percent reduction in TR-FRET probe signal": "44.1 ± 8"}
{"compound": "O=C(Nc1ccccc1C(=O)NC1CCCCNC1=O)c1cc2ccccc2s1", "note": "(stereo not drawn)", "percent reduction in TR-FRET probe signal": "-0.533 ± 1.2"}
{"compound": "COc1cccc(-n2c(=O)[nH]c3cc(Cl)n(-c4ccc(-c5cccc(OC)c5O)cc4)c3c2=O)c1", "percent reduction in TR-FRET probe signal": "-7.49 ± 2.1"}
{"compound": "O=C1c2ccc(Nc3ccc(F)cc3F)cc2CCc2ccc(OC[C@H](O)CO)cc21", "note": "[Skepinone-L]", "percent reduction in TR-FRET probe signal": "-1.27 ± 10"}
{"compound": "CNC(=O)c1ccccc1Sc1ccc2c(/C=C/c3ccccn3)n[nH]c2c1", "note": "[Axitinib]", "percent reduction in TR-FRET probe signal": "52.4 ± 18"}
{"compound": "COc1cc(N2CCC(N3CCN(C)CC3)CC2)ccc1Nc1ncnc(Nc2ccccc2S(=O)(=O)C(C)C)n1", "percent reduction in TR-FRET probe signal": "-6.14 ± 6.2"}
{"compound": "CC(C)(CCCCCC(O)CCCCCC(C)(C)C(=O)O)C(=O)O", "percent reduction in TR-FRET probe signal": "0.88 ± 3.4"}
{"compound": "O=C1NC(=O)[C@@H](c2cn3c4c(cccc24)CCC3)[C@@H]1c1c[nH]c2ccccc12", "note": "[Tivantinib (ARQ 197)]", "percent reduction in TR-FRET probe signal": "5.86 ± 12"}
{"compound": "CCN(C)S(=O)(=O)Nc1ccc(F)c(C(=O)c2c[nH]c3ncc(-c4cnc(C5CC5)nc4)cc23)c1F", "percent reduction in TR-FRET probe signal": "-1.7 ± 4"}
{"compound": "Cn1cnc(-c2cc3nccc(Oc4ccc(NC(=S)NC(=O)Cc5ccccc5)cc4F)c3s2)c1", "percent reduction in TR-FRET probe signal": "10.3 ± 8.6"}
{"compound": "CC(C)(C)c1nc(-c2cccc(NS(=O)(=O)c3c(F)cccc3F)c2F)c(-c2ccnc(N)n2)s1", "percent reduction in TR-FRET probe signal": "6.2 ± 7.3"}
{"compound": "CCn1c(-c2nonc2N)nc2c(C#CC(C)(C)O)ncc(OC[C@H]3CCCNC3)c21", "percent reduction in TR-FRET probe signal": "8.8 ± 4.9"}
{"compound": "Cc1c(NC(=O)OC[C@@H]2COCCN2)cn2ncnc(Nc3ccc4c(cnn4Cc4cccc(F)c4)c3)c12", "percent reduction in TR-FRET probe signal": "-10.7 ± 4.8"}
{"compound": "O=C(Nc1ccc(OC(F)(F)F)cc1)c1sccc1NCc1ccnc2ccccc12", "percent reduction in TR-FRET probe signal": "-8.08 ± 5.7"}
{"compound": "Cc1c(CN2CCN(C(=O)[C@H](C)O)CC2)sc2c(N3CCOCC3)nc(-c3cnc(N)nc3)nc12", "percent reduction in TR-FRET probe signal": "0.467 ± 7.8"}
{"compound": "CNC(=O)CN1CCC(Oc2cc3c(Nc4cccc(Cl)c4F)ncnc3cc2OC)CC1", "note": "[Sapitinib (AZD8931)]", "percent reduction in TR-FRET probe signal": "-5.78 ± 5.4"}
{"compound": "Cc1c[nH]c2nc(Nc3ccc(N4CCN(C)CC4)c(F)c3)nc(-c3cccc(CC#N)c3)c12", "percent reduction in TR-FRET probe signal": "56.3 ± 2"}
{"compound": "CC(C)c1cnn2c(NCc3ccccc3)cc(NCCCCCCN)nc12.Cl", "percent reduction in TR-FRET probe signal": "-3.89 ± 4.8"}
